Screening results deposited in PubChem by National Center for Advancing Translational Sciences (NCATS).
Sampled rows, rich in hits. Any-hit rate of the full collection: about 3.6%.
ClpP mod: qHTS Assay for Activators of ClpP; ATP-dependent Clp protease proteolytic subunit (Bacillus subtilis (strain 168)), P80244; purified B. subtilis ClpP, FRET peptide cleavage, 20 min; Potency, µM (highest dose often 57.5 µM), inactives show at the highest dose activity change, negative = active; hit rate 1.9% among 340,000; AID 651965, 2013; active = well fitted falling curve with a large enough effect; inconclusive = small, poorly fitted or top-dose-only effect; inactive = no such curve, though single readings can be large or run the other way; note: the source files actives as falling curves though it sought activators and does not explain the sign; nearly all actives have a fitted effect of over 65% in size
Target sequence (P80244 whole entry, looked up): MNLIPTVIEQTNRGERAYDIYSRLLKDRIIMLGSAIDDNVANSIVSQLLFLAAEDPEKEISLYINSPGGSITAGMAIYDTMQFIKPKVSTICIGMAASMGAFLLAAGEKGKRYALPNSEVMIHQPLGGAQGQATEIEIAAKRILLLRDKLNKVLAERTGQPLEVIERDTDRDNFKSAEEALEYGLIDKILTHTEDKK
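Purified B. subtilis ClpP, 10 microg/mL final in Tris/HCl pH8 with KCl, BSA, glycerol and Tween-20, cleaved an Abz/nitrotyrosine-quenched decapeptide. Fluorescence (ex 320, em 430) was read at 0 and 20 min at room temperature. Delta was normalized to 5.8 microM ADEP and DMSO/no-enzyme controls.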
FUS yeast rescue: qHTS for Suppressors of FUS Proteinopathy: Primary screen using FUS-linked yeast assay | S. cerevisiae FUS-expressing, growth rescue, OD600, 24 h | Potency, µM (doses to about 76.6 µM), hits mostly activators | hit rate 0.24% among 390,000;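 note: plate controls were DMSO vehicle for no effect and reference control for full effect; nearly all actives have a fitted effect of over 55% in size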
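Quantitative HTS measuring growth restoration of FUS-toxic yeast. Galactose-induced cells (OD 0.005) were exposed 24hr at 30C to compounds at several concentrations, then absorbance at 600 nm was recorded.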
aSyn yeast inh: qHTS of alpha-syn Inhibitors; Yeast expressing alpha-synuclein, growth rescue, BacTiter-Glo, 24 h; Potency, µM (doses to about 46.1 µM), for the others: top-dose growth rescue (activation), actives largely listed as activators; AID 652106, 2013; hit rate 0.14% among 370,000; note: % of control where 0% means no effect; nearly all actives have a fitted effect of over 65% in size
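Rescue of yeast growth: cells expressing toxic alpha-synuclein, induced in galactose at OD600 0.02, incubated with compound 24 h at 30 C. ATP luminescence quantified growth; inhibitors of toxicity appear as activators.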
TDP-43 yeast inh: qHTS of TDP-43 Inhibitors; TDP-43 expressing yeast growth rescue, BacTiter-Glo, 24 h; Potency, µM (doses to about 46.1 µM), for the others: at the top dose growth rescue (activation), most hits filed as activators; hit rate 1.8% among 410,000; AID 652104, 2013; note: % of control where 0% means no effect; nearly all actives have a fitted effect of over 50% in size
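Yeast cells expressing TDP-43 under galactose induction are exposed to compounds for 24 hr at 30 deg C. BacTiter-Glo luminescence measures growth, so protective compounds score as activators.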
Mm-Cpn inhibitor: Inhibitors of TCP-1 ring complex (TRiC) of Methanococcus maripaludis (MmCpn): qHTS | Chaperonin Mm-Cpn (Methanococcus maripaludis) | purified Mm-Cpn ATPase, ADP Transcreener TR-FRET | Potency, µM (highest dose often 76.9 µM), inactives show at the highest dose activity, negative = inhibition, usual class: inhibitors | hit rate 0.031% among 330,000; note: % is set by controls: 0 for no effect and ±100 for the full control effect; nearly all actives have a fitted effect of over 80% in size
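Quantitative HTS used 25 nM Mm-CPN and 10 uM ATP in magnesium/KCl Tris buffer, pH 7.4, with 1 mM DTT. Hydrolysis ran 30 min at 37°C; ADP was read by HTRF.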
Abeta yeast res: qHTS for compounds that reverse cellular toxicity of Amyloid beta (A-beta) peptide in yeast: Primary Screen; hit rate 0.063% among 410,000; Potency, µM (doses to about 46.1 µM), actives largely listed as activators; yeast expressing A-beta42, growth rescue, OD600, 48 h; response scale: 0% DMSO, 100% iron-clioquinol control; note: nearly all actives have a fitted effect of over 55% in size
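Growth rescue measured by 600 nm absorbance after 48 h yeast culture at 30 C with compound. Values normalized between DMSO and an equimolar ferric chloride plus clioquinol control.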
* hit, by the source's call; i = inactive; ? = inconclusive; nt = no result shown. Unless noted, calls come from the whole dose curve; as a rule, active = well fitted curve in the direction sought with a large enough effect; inconclusive = small, poorly fitted or top-dose-only effect, or another doubt; inactive = no such curve, though single readings can be large; an effect the other way counts as inactive or inconclusive. Potency is the fitted concentration of half-maximal effect.

SMILES	ClpP mod	FUS yeast rescue	aSyn yeast inh	TDP-43 yeast inh	Mm-Cpn inhibitor	Abeta yeast res
CCOC(=O)C1CCN(C(c2cccnc2)c2c(NC(=O)c3ccco3)sc(C)c2C)CC1 (centres undefined)	-5.4%	nt	9.5%	14.1µM*	1.8%	i
COc1ccc(NC(=O)c2oc3ccccc3c2NC(=O)Cc2cccs2)cc1	127.2%	i	nt	-1.1%	nt	i
Cc1ccc(S(=O)(=O)N2CCN(C(=O)c3ccc(COc4ccccc4)o3)CC2)cc1	-2.1%	i	-3.1%	19.8%	0.9%	i
O=C(Nc1ccc(Cl)c(C(F)(F)F)c1)c1ccncc1	nt	i	-1.4%	10µM*	-1.1%	i
Cc1cc(Oc2ccc(N)cn2)ccc1Cl	0.4%	i	21.6%	0.0%	-3.0%	i
COc1ccc(-c2nc3ccncc3[nH]2)cc1OC	28.2µM*	i	2.2%	-15.6%	0.0%	i
Cc1ccc2c(c1)C(=O)N1[C@H]3c4cc(Cl)ccc4OC[C@@H]3[C@H](c3ccccc3)[C@]1(C)C(=O)N2	-9.7%	i	-13.1%	-15.3%	-0.3%	i
Cc1ccc(N2C(S)=C(C#N)C(=O)NC23CCCCC3)cc1	0.4%	nt	0.9%	22.4µM*	1.9%	i
CCCCc1nc(NCC2CCCO2)c(C#N)c2c1COC(C)(C)C2 (centres undefined)	7.94µM*	i	-3.0%	18.7%	1.4%	i
Cc1cc(NC(=O)COC(=O)c2c(Cl)cccc2Cl)no1	1.7%	i	-2.6%	15.8µM*	1.2%	i
COc1cc2ncnc(N3CCN(C(=O)Nc4ccc(Oc5ccccc5)cc4)CC3)c2cc1OC	-4.4%	nt	1.8%	nt	nt	nt
Clc1ccc(-c2nc3c4cnn(-c5ccccc5Br)c4ncn3n2)c(Cl)c1	-2.0%	i	nt	?	nt	i
Cc1ccc(C(=O)Nc2nccc(-c3cccs3)n2)cc1	?	i	-1.5%	12.6µM*	-2.5%	i
COc1cc2c3nnc(-c4ccc(F)cc4)c-3cn(Cc3ccc(C)cc3)c2cc1OC	20µM*	i	-8.4%	11.3%	1.6%	i
COc1ccc(-c2csc(C(C)(O)c3ccncc3)n2)cc1OC (centres undefined)	-1.6%	i	-10.9%	13.5%	nt	i
CCOc1ccc(CNC(=O)c2ccc3c(c2)c(C)c(C)n3Cc2ccccc2)cc1OC	-28.7%	i	nt	8.5%	nt	i
O=C(/C=C/c1cc2c(cc1Br)OCO2)NCc1ccc(F)cc1	?	i	2.7%	12.9%	0.0%	i
COCCCNC(=O)C[C@H]1C[C@@]2(C(=O)OC)C(=C[C@H](C(C)C)O[C@@H]2C2CC2)N(Cc2ccc(Cl)cc2Cl)C1=O	nt	28.2µM*	nt	nt	nt	nt
Cc1ccc(-n2nc(CO)c(C(=O)NCCCc3ccccc3)n2)cc1C	31.6µM*	i	nt	-11.0%	nt	i
Cc1ccc(-c2nc(CS(=O)CC(=O)N3CCN(c4cccc(Cl)c4)CC3)c(C)o2)cc1 (centres undefined)	-5.5%	?	nt	31.6µM*	nt	i
Cc1ccc(-c2csc3ncnc(SCC(=O)NCc4ccc5c(c4)OCO5)c23)cc1	-17.8%	i	2.4%	-1.0%	2.2%	i
S=C(NCCSCc1ccccc1Cl)Nc1ccccc1	-1.5%	i	16.9%	12.6µM*	1.7%	i
Cc1cccc(NC(c2ccc(O)cc2)c2ccc3ccc(C)nc3c2O)n1 (centres undefined)	4.0%	15.8µM*	-3.9%	-22.3%	-5.9%	i
Cn1cc(C(CO)Cc2ccccc2)c2ccccc21 (centres undefined)	-18.1%	i	17.8µM*	?	-2.2%	i
CCCn1c(CCC(=O)O)ccc1-c1ccc(OC)cc1	28.2µM*	?	2.6%	7.6%	nt	i
CCc1ccc(-n2nc(CO)c(C(=O)NCCCc3ccccc3)n2)cc1	28.2µM*	i	nt	10.4%	nt	i
